Assay [1] is described as follows: qHTS assay to identify small molecule antagonists of the glucocorticoid receptor (GR) signaling pathway - cell viability counter screen (AID 720693). Note: nearly all actives have a fitted effect of over 55% in size. A general note: In qHTS, concentration-response curves come from the screen itself.
A short description of assay [2]: qHTS assay for identifying genotoxic compounds that show differential cytotoxicity against isogenic chicken DT40 cell lines with known DNA damage response pathways - wild type cell line (AID 743012). Note: nearly all actives have a fitted effect of over 60% in size. Note: potency is the fitted concentration of half-maximal effect. Put shortly:
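First, wild type DT40 cells were plated at 300 per well and equilibrated about 0.5 h at 37 C/5% CO2. Next, compounds in DMSO were added and exposure lasted 40 h. Finally, CellTiter-Glo was added for 30 min at room temperature and luminescence recorded.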

A short description of assay [3]: qHTS assay for identifying genotoxic compounds that show differential cytotoxicity against isogenic chicken DT40 cell lines with known DNA damage response pathways - Rev3 mutant cell line (AID 743014). Note: nearly all actives have a fitted effect of over 55% in size. Note: potency is the fitted concentration of half-maximal effect.
A short description of assay [4]: qHTS assay for identifying genotoxic compounds that show differential cytotoxicity against isogenic chicken DT40 cell lines with known DNA damage response pathways - Rad54/Ku70 mutant cell line (AID 743015). Note: nearly all actives have a fitted effect of over 60% in size. Note: potency is the fitted concentration of half-maximal effect.
Assay [5] is described as follows: qHTS assay to identify small molecule antagonists of the androgen receptor (AR) signaling pathway - cell viability counter screen (AID 743033; note: nearly all actives have a fitted effect of over 45% in size).
Assay [6] addresses Androgen receptor (Homo sapiens) (UniProt P10275). Nature of the assay: qHTS assay to identify small molecule antagonists of the androgen receptor (AR) signaling pathway (AID 743035; active = well fitted inhibition curve with a large enough effect in the signal ratio in the repeat runs, not every such curve was filed as active; the % refers to the signal ratio). The procedure, abridged:
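Beta-lactamase FRET read (2 h RT incubation with LiveBLAzer B/G) following 16 h of compound plus R1881 treatment of AR-UAS-bla HEK293 cells, which had been pre-incubated 4 h at 37C.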

The target is the same in assay [7]. In words: qHTS assay to identify small molecule agonists of the androgen receptor (AR) signaling pathway (AID 743036; active = well fitted activation curve with a large enough effect in the signal ratio in the repeat runs, with a control signal flat, not every such curve was filed as active; the % refers to the signal ratio). Put shortly:
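Screening used 2,000 AR-bla HEK293 cells per well, treated 16 h at 37C with test compounds in DMSO alongside positive and DMSO-only controls; beta-lactamase activity was then read by LiveBLAzer B/G FRET fluorescence after 2 h at room temperature.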

Assay [8] shares this target. In words: qHTS assay to identify small molecule agonists of the androgen receptor (AR) signaling pathway using the MDA cell line (AID 743040; note: nearly all actives have a fitted effect of over 20% in size). Put shortly:
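Luminescence from ONE-Glo, read after 30 min at room temperature, reflects MMTV-driven luciferase in MDA-kb2 cells (AR- and GR-responsive). Treatment lasted 16 h at 37C, 0% CO2.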

The nature of assay [9]: qHTS assay to identify small molecule antagonists of the androgen receptor (AR) signaling pathway using the MDA cell line - cell viability counter screen (AID 743041; note: nearly all actives have a fitted effect of over 45% in size). Put shortly: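 Viability counter screen run alongside the AR antagonist reporter: cells seeded 5 h before compound, R1881 added, 16 h incubation at 37C without CO2, fluorescent CellTiter-Fluor signal quantified.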

A short description of assay [10]: qHTS assay to identify small molecule antagonists of the thyroid receptor (TR) signaling pathway - cell viability counter screen (AID 743064). Note: nearly all actives have a fitted effect of over 50% in size. Note: potency is the fitted concentration of half-maximal effect. The procedure, abridged: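 Viability of T3-stimulated (1 nM final) GH3.TRE-Luc cells is measured by CellTiter-Fluor fluorescence after 23.5 h compound exposure at 37 °C plus 30 min reagent incubation.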
Assay [11] has as its system thyroid hormone receptor (rat, GH3 cells). In words: qHTS assay to identify small molecule agonists of the thyroid receptor (TR) signaling pathway (AID 743066; calls by dose curve).
Assay [12] is described as follows: qHTS assay to identify small molecule antagonists of the estrogen receptor alpha (ER-alpha) signaling pathway - cell viability counter screen (AID 743074; calls by dose curve;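 note: HEK293 cells carrying ER-alpha-UAS-bla reporter stimulated with 17beta-estradiol; nearly all actives have a fitted effect of over 45% in size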; note: potency is the fitted concentration of half-maximal effect).
Assay [13] is described as follows: qHTS assay to identify small molecule antagonists of the estrogen receptor alpha (ER-alpha) signaling pathway using the BG1 cell line - cell viability counter screen (AID 743081).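 Note: compound given together with 17beta-estradiol as the ER stimulus; series mostly up to about 70 µM; nearly all actives have a fitted effect of over 45% in size.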
In assay [14] the target is Aromatase (Homo sapiens) (UniProt P11511). In words: qHTS assay to identify aromatase inhibitors (AID 743083). Note: series mostly up to about 70 µM; nearly all actives have a fitted effect of over 55% in size.
Aromatase (Homo sapiens), sequence (P11511 whole entry, looked up): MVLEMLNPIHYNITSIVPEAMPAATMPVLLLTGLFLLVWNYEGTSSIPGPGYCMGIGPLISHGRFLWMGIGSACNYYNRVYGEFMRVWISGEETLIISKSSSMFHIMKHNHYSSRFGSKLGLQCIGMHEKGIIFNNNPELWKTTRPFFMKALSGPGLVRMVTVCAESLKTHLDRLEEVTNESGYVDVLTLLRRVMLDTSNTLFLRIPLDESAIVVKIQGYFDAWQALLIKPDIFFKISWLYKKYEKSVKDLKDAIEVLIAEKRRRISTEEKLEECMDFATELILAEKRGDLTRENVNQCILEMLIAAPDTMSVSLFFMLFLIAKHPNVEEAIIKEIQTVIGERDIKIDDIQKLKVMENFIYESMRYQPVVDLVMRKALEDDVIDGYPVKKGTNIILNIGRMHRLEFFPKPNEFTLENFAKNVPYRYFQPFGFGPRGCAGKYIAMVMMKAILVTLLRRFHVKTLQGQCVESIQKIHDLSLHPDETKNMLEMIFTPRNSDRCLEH
The nature of assay [15]: qHTS assay to identify aromatase inhibitors - cell viability counter screen (AID 743084).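 Note: cells stimulated with testosterone during compound exposure; nearly all actives have a fitted effect of over 55% in size.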
Assay [16] in a line: qHTS assay to identify small molecule antagonists of the thyroid receptor (TR) signaling pathway (AID 743065). Note: nearly all actives have a fitted effect of over 55% in size. Note: potency is the fitted concentration of half-maximal effect. Put shortly:
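GH3.TRE-Luc rat pituitary cells carrying two TR response elements driving luciferase were plated for 4 h, given compound plus 1 nM T3 (final), and incubated 23.5 h at 37 C. ONE-Glo luminescence measured reporter inhibition; CellTiter-Fluor fluorescence tracked cytotoxicity.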

The target in assay [17] is Estrogen receptor (Homo sapiens) (UniProt P03372). In words: qHTS assay to identify small molecule antagonists of the estrogen receptor alpha (ER-alpha) signaling pathway (AID 743069; active = well fitted curve in the direction sought with a large enough effect in the signal ratio in the repeat runs, not every such curve was filed as active; the % refers to the signal ratio). The procedure, abridged: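 Estradiol-stimulated ER-alpha-UAS-bla HEK293 cells, 18 hr compound exposure at 37C. LiveBLAzer B/G substrate, 2 hr RT, fluorescence read.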
Estrogen receptor (Homo sapiens), sequence (P03372 whole entry, looked up): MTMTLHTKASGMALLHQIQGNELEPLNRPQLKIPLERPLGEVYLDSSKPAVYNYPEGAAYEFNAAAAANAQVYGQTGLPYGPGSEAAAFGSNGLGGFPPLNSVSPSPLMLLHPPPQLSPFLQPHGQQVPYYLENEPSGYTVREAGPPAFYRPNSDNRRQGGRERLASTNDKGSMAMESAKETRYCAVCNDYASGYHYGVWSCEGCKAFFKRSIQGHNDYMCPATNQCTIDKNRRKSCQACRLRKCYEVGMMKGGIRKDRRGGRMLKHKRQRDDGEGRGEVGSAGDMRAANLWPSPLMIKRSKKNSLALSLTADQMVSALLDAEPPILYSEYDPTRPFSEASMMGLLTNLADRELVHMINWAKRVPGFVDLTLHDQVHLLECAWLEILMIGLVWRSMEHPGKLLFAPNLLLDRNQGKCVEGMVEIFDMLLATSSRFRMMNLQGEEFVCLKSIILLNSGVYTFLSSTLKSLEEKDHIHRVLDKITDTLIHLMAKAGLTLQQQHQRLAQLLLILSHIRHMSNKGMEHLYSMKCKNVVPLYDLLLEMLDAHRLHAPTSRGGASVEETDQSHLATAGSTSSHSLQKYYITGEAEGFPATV
For assay [18] the target is unchanged. In words: qHTS assay to identify small molecule agonists of the estrogen receptor alpha (ER-alpha) signaling pathway (AID 743075; calls by dose curve;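 note: HEK293 GripTite cells with ER-alpha and UAS-driven beta-lactamase reporter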).
Assay [19] has the same target. Nature of the assay: qHTS assay to identify small molecule agonists of the estrogen receptor alpha (ER-alpha) signaling pathway using the BG1 cell line (AID 743079). Note: nearly all actives have a fitted effect of over 20% in size.
The nature of assay [20]: qHTS assay to identify small molecule antagonists of the estrogen receptor alpha (ER-alpha) signaling pathway using the BG1 cell line (AID 743080; calls by dose curve;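 note: BG1 cells stimulated with 17beta-estradiol alongside compound; series mostly up to about 70 µM; nearly all actives have a fitted effect of over 25% in size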). Put shortly:
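After 5 days in phenol-red-free 10% charcoal-stripped FBS medium, BG1-Luc-4E2 cells were seeded, left 24 h at 37 C, co-treated with compounds and 17beta-estradiol for 21.5 h, then assayed for viability and luciferase.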

Drawing on PubChem BioAssay (Tox21), this text covers outcome and Potency for nine molecules.

Each structure is given as a SMILES string. “And” between values parts separate entries of the source, which are not always exact repeats. Equal values may be shown once. Inconclusive results are not listed. The source made the active and inactive calls. Unless noted, calls come from the whole dose curve; as a rule, active = well fitted curve in the direction sought with a large enough effect in the repeat runs; inconclusive = weak or mixed curves; inactive = no such curve, though single readings can be large; an effect the other way counts as inactive or inconclusive.

Androgen receptor (Homo sapiens), sequence (P10275 whole entry, looked up): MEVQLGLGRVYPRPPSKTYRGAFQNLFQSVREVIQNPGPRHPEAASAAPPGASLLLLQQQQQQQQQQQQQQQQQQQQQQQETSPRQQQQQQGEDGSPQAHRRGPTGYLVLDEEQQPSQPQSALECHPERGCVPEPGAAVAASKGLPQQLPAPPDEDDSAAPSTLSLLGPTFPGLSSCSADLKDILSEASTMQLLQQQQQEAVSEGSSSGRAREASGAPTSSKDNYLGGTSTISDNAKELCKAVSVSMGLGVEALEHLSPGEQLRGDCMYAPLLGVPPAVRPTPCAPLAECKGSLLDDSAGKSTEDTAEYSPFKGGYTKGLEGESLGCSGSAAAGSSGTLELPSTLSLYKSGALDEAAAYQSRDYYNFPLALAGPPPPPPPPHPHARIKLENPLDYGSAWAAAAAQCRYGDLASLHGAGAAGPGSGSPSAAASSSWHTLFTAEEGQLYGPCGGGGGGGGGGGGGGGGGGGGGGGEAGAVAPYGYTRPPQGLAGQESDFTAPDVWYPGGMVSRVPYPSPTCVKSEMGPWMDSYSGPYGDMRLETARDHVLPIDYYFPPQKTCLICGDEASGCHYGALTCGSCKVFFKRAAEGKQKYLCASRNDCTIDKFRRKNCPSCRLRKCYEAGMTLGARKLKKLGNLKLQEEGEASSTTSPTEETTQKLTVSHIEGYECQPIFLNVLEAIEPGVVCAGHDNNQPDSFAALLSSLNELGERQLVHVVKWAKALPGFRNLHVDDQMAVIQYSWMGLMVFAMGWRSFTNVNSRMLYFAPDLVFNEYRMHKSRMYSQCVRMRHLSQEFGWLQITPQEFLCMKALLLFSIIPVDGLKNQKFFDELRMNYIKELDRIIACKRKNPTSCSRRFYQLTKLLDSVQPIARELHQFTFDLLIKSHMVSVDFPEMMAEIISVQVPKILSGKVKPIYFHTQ

In the case of `Cc1nc2ccc(CN(C)c3ccc(C(=O)N[C@@H](CCC(=O)O)C(=O)O)s3)cc2c(=O)[nH]1`, the call in [1], in assay [5], in assay [7], in assay [11], in assay [13] and in assay [14] was inactive. In addition, the Potency is 3.8 nM (active) and 7.5 nM (active) in [2]; 2.7 nM (active) and 5.3 nM (active) in [3]; 2.1 nM (active) and 4.2 nM (active) in [4]; 190 nM (active) and 239 nM (active) in [12]. Further, the Potency entry in [6], in assay [8], in [9], in assay [10] and in assay [15] was “inactive” in each case.
For the molecule `CC(=O)C1CCCCC1=O` (stereo unspecified), the result in [1], in [5], in [11], in assay [13] and in assay [14] was inactive. Moreover, the Potency entry in assay [2], in assay [3], in [4], in assay [9], in assay [10] and in assay [16] was “inactive” each time. The Potency result in [17], in assay [12], in assay [18], in [19], in [20] and in assay [15] was “inactive” in each case.
Take `C1CCC2(CCCCO2)OC1`: the molecule was classed as inactive in assay [1], in [5], in assay [11], in assay [13] and in [14]. In addition, the Potency result in assay [2], in assay [3], in assay [4], in assay [9], in assay [10] and in assay [16] was “inactive” throughout. For the same molecule, the Potency entry in assay [17], in [12], in assay [18], in assay [19], in assay [20] and in assay [15] was “inactive” each time.
As for `CC(C)(C#N)Nc1nc(Cl)nc(NC2CC2)n1`, the result in assay [1], in [5], in assay [11], in assay [13] and in assay [14] was inactive. In addition, the Potency result in assay [2], in [3], in assay [4], in assay [9], in assay [10] and in [16] was “inactive” each time. In addition, the Potency entry in assay [12] and in assay [15] was “inactive” in each case.
With `Nc1ccn([C@@H]2O[C@H](CO)[C@@H](O)C2O)c(=O)n1` (stereo partly specified), the molecule was classed as inactive in assay [1], in [5], in assay [11], in assay [13] and in assay [14]. Moreover, the Potency in assay [2] was 298 nM (active) and 193 nM (active); in assay [3], 266 nM (active) and 172 nM (active); in [4], 376 nM (active) and 172 nM (active); in assay [10], 531 nM (active) and 486 nM (active); in assay [16], 376 nM (active) and 193 nM (active). For the same molecule, the Potency result in assay [9], in assay [12], in assay [18], in assay [19], in [20] and in assay [15] was “inactive” each time.
In the case of `CC(C)c1ccc2ncccc2c1`, the call in assay [1], in [5], in assay [11], in [13] and in assay [14] was inactive. Moreover, the Potency result in assay [2], in [3], in [4], in assay [9], in [10] and in [16] was “inactive” in each case. The Potency result in [17], in assay [12], in assay [18], in [19] and in assay [15] was “inactive” throughout.
Consider `CCO[Si](OCC)(OCC)c1ccccc1`, for which the molecule was classed as inactive in assay [1], in assay [5], in assay [11] and in [13]. Further, the Potency result in [2], in assay [3], in assay [4], in [9], in [10] and in assay [16] was “inactive” each time. In addition, the Potency result in [12] was “inactive”.
Consider `CCC(C)(CCCC(C)C)OC(C)=O` (stereo unspecified), for which the molecule was called inactive in assay [1], in assay [5], in [11], in assay [13] and in [14]. Moreover, the Potency entry in assay [2], in [3], in assay [4], in assay [9], in assay [10] and in assay [16] was “inactive” in each case. The Potency entry in [17], in assay [12], in assay [18], in [19] and in assay [15] was “inactive” throughout.
`COc1ccnc(CS(=O)c2nc3cc(OC(F)F)ccc3[nH]2)c1OC` (stereo unspecified): the call in assay [1], in assay [5], in assay [11], in assay [13] and in [14] was inactive. Moreover, the Potency result in [2], in assay [3], in assay [4], in assay [9], in [10] and in assay [16] was “inactive” in each case. In addition, the Potency entry in assay [12], in [18], in [19] and in [15] was “inactive” in each case.
